Source: PubChem BioAssay
DAX1 inh-1: NR0B1 (DAX1) inhibition; AID 504766; 0.99% of 340,000 active; inhibition, % at 6.75 µM; P51843; HEK293 Gal4-DAX1 luciferase reporter, luminescence;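 active = inhibition above the mean over all tested compounds plus 3 SD, cut at about 4.2% in these data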;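 also: 0% = DAX1-transfected cells with DMSO and 100% = empty-vector control cells with DMSO; inhibition shows as a rise in luminescence from relieved DAX1 repression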
DAX1 inh-2: DAX1 (NR0B1) inhibition, primary screen; HEK293T StAR-luciferase reporter, SF-1/DAX-1 repression relief; inhibition, % at 6.8 µM; 1.1% of 370,000 active; AID 652010;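 active = inhibition above the mean over all tested compounds plus 3 SD, cut at about 3.6% in these data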;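 also: 0% = DAX-1 cells with DMSO and 100% = cells lacking DAX-1 with DMSO; higher inhibition means more luminescence from relief of DAX-1 repression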
ssDAF12 agonist: S. stercoralis DAF-12 activation, primary screen; HEK293 ssDAF-12/GRIP1 lit1-tk-luc reporter, luminescence; % of 3 µM dafachronic acid response; activation, % at 6.8 µM; 1% of 370,000 active; AID 652126;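 active = activation above the mean over all tested compounds plus 3 SD, cut at about 0.9% in these data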;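 also: 0% = DMSO-only wells and 100% = 3 µM delta7-dafachronic acid wells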
hcDAF-12 act: activators of H. contortus DAF-12 nuclear receptor | HEK293 hcDAF-12 lit1-tk-luc reporter, luminescence; 0% DMSO, 100% Δ7-dafachronic acid | activation, % at 6.8 µM | 1.4% of 370,000 active | AID 652067;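 active = activation above the mean of all tested compounds plus 3 SD, cut at about 5.5% in these data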;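 also: 100% = response to 3 µM Δ7-dafachronic acid high control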
AHR act: activates the human aryl hydrocarbon receptor | P35869 | AHR-responsive luciferase reporter cells, luminescence | activation, % at 5 µM | 2.5% of 320,000 active; in the data active = activation above about 47%;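 also: 0% = vehicle wells and 100% = reference agonist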
Target sequence (P35869 whole entry, looked up): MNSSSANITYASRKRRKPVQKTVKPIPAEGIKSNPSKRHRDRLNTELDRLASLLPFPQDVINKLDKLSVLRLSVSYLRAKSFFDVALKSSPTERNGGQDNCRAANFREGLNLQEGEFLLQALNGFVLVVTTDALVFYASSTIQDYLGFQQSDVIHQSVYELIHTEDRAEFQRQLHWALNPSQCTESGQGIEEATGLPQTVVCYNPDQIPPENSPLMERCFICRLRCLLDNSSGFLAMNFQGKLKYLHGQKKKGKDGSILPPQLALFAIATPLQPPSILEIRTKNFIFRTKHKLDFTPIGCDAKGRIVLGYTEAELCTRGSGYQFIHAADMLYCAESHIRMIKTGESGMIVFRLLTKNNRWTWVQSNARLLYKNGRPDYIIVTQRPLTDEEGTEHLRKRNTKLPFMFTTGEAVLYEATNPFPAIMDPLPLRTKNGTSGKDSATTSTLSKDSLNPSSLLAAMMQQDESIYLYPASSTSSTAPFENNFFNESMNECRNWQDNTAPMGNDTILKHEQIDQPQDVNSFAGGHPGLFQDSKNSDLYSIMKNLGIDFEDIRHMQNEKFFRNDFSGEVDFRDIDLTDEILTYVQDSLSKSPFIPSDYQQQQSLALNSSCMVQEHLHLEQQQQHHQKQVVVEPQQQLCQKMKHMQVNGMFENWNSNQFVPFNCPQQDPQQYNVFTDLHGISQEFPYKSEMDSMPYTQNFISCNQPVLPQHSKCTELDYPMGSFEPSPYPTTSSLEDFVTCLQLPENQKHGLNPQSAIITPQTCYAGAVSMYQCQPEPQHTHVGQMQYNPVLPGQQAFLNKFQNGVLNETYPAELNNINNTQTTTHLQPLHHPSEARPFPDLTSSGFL
hgDAF-12 ag: agonists of H. glycines DAF-12 nuclear receptor; 1.8% of 370,000 active; AID 687014; activation, % at 6.8 µM; HEK293 GAL4-hgDAF12 UAS-luciferase reporter, agonist luminescence; normalized to butyrate control;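 active = activation above a cutoff set at the mean of all screened compounds plus 3 SD, cut at about 10% in these data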;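 also: 0% = DMSO wells and 100% = sodium butyrate wells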
The depositor's hits bear a star; x = no result shown. Compounds with a hit are over-represented: about 5.7% of the library has one in this group of screens.

SMILES	DAX1 inh-1	DAX1 inh-2	ssDAF12 agonist	hcDAF-12 act	AHR act	hgDAF-12 ag
CCCc1cc(C(=O)Nc2ccc(F)cc2F)no1	1.5	1.3	0.4	1.0	-0.4	13.0*
CCN1CCC2(CC1)C(C#N)=C(N)Oc1c2sc2nc(C)cc(C)c12	0.3	0.2	-1.4	0.2	62.8*	2.1
Cc1ccc(CNC(=O)c2cccc(OCc3c(C)noc3C)c2)cc1	6.8*	-0.9	-1.2	-2.3	1.0	2.4
COc1ccc(NC(=O)C(=S)NC2CCCCC2)cc1	1.9	2.9	-0.7	1.5	9.1	12.2*
COc1ccc(C2CC(c3cccs3)=NN2C(=O)CSc2nc3ccccc3s2)cc1 (configuration not stated)	1.0	-0.4	-1.4	0.0	41.0	0.8
COCCC(=O)N1CCc2ccc(NC(=O)c3ccc(C(F)(F)F)cc3)cc2C1	-3.6	-1.8	-1.1	-2.7	72.4*	-5.4
COc1cc(C2c3c(-c4cc(C)cc(C)c4O)n[nH]c3C(=O)N2CCCO)cc(OC)c1OC (configuration not stated)	-0.2	-0.9	-0.9	-2.1	34.5	-2.6
Cc1nn(-c2ccccc2)c2nc3c(cc12)C(=O)CCC3	0.2	-0.6	-0.4	-0.8	55.0*	-0.1
CC(C)c1ccc(CN(C(=O)c2cc3ccccc3oc2=O)C2CCS(=O)(=O)C2)cc1 (configuration not stated)	-0.3	-0.2	-0.8	-0.3	-0.7	0.9
CCCC1=NN(C(=O)CCc2ccccc2O)C(O)(C(F)(F)F)C1 (configuration not stated)	-0.8	-0.8	-1.3	0.0	-2.3	2.6
CCOC(=O)c1c(NC(=S)NC(=O)c2cnn(CC)c2)sc2c1CCC(C)C2 (configuration not stated)	0.7	-0.3	-1.1	-2.1	5.2	-1.6
C[C@H]1CN([C@@H](C)CO)C(=O)CCCn2cc(nn2)CO[C@@H]1CN(C)C(=O)NC1CCCCC1	x	4.1*	-0.9	-0.2	x	1.1
COc1ccc(CNC(=O)CCc2nc(-c3ccccc3F)no2)c(OC)c1	1.8	-0.6	-0.9	-1.2	49.0*	-3.1
CC1(C)C2CC=C(/C=N/NC(=O)C(N)=O)C1C2 (configuration not stated)	1.6	-0.1	-1.1	0.4	1.6	-0.9
Cc1cccc(C2N=C(N)Nc3nc4ccccc4n32)c1 (configuration not stated)	4.8*	0.1	-0.8	1.5	0.4	-0.1
CCOC(=O)c1cccc(NC(=O)c2ccc(N(C)C)cc2)c1	-3.0	1.7	-0.7	1.2	-10.1	10.8*
O=C(CSc1ccccc1)Nc1ccc(N2CCOCC2)c(F)c1	1.8	4.4*	-0.4	1.2	8.8	4.7
CCCCc1cc2c(c(NC(=O)CC)n1)c(=O)oc1ccccc12	0.2	0.3	0.2	1.2	x	1.1
Cc1ccc(N2/C(=N/c3nc(C)cc(C)n3)NC(=O)CC2C(=O)O)cc1 (configuration not stated)	-0.4	0.3	0.2	5.8*	0.6	2.8
COc1cc(C=O)ccc1OCCCOc1ccccc1[N+](=O)[O-]	0.9	-0.3	1.0*	1.4	6.8	5.8
Cc1ccc2nc(NC(=O)C3CCCN(S(=O)(=O)c4cnc[nH]4)C3)sc2c1 (configuration not stated)	6.3*	3.0	-0.9	3.4	20.2	8.4
CC[C@]12c3[nH]c4ccccc4c3CCN1C(=O)C(CC(=O)NCc1cccc(C(F)(F)F)c1)C[C@@H]2C(=O)N1CCN(C(=O)c2ccco2)CC1 (some centres not stated)	0.0	-1.1	-1.1	-1.8	2.0	3.7
CNc1nc(Cl)nc2c1ncn2-c1ccccc1	4.6*	-0.7	-1.1	0.4	x	3.9
CCOc1ccc(N(C)C(=O)CCc2nnc3ccc(N4CCC5(CC4)OCCO5)nn23)cc1	1.4	-0.7	-1.4	0.4	0.9	1.7
Cc1ccc(NC(=O)CO/N=C/c2ccc(N(C)C)cc2)cc1	-0.3	-0.3	-1.4	-0.7	2.5	2.5
Cc1ccc(NC(=S)Nc2cccc3ccccc23)cc1	2.1	-2.1	1.0*	2.6	7.7	0.5
O=Cc1ccc(OCc2cccc(C(F)(F)F)c2)cc1O	7.2*	-1.1	-0.1	-1.3	1.3	3.4
CCOc1ccc(N(CC(=O)N2CCCCCC2)S(=O)(=O)c2ccc(C)cc2)cc1	1.8	-2.6	-0.9	-0.1	-1.8	1.1
COc1cccc(/C=N/NC(N)=S)c1OCc1ccccc1Cl	0.4	-0.7	-0.9	-1.7	50.0*	-2.3
CC(C)(CC(=O)O)CC(=O)Nc1ccc2c(c1)ncn2CCc1ccccc1	4.5*	-0.1	-0.6	-1.2	1.0	1.9
